The record followed here is PubChem BioAssay (EPA / NIEHS).

Read-out in assay [1]: Interferon-gamma inducible Protein 10 (IP10), CXCL10 (gene 3627)
Description: BSK_hDFCGF_IP10: BioMAP Diversity Plus: hDFCGF Assay for Interferon-gamma inducible Protein 10 (IP10) Biomarker Activity (AID 2283053). The settings on record: primary human foreskin fibroblasts; actives raise or lower the signal. The method in brief:
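ELISA read-out of IP-10 (CXCL10) from primary human skin fibroblasts, 24 h after compound addition. Gain or loss of signal versus DMSO baseline, bidirectional curve fitting.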

Read-out in assay [2]: Urokinase-type plasminogen activator receptor (uPAR), PLAUR (gene 5329)
Description: BSK_CASM3C_uPAR: BioMAP Diversity Plus: CASM3C Assay for Urokinase-type plasminogen activator receptor (uPAR) Biomarker Activity (AID 2283054).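 Further: cell-surface uPAR protein level quantified by ELISA.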 Particulars: primary human coronary artery smooth muscle cells; actives raise or lower the signal.

Read-out in assay [3]: Vascular cell adhesion molecule 1 (VCAM1), VCAM1 (gene 7412)
In words: BSK_CASM3C_VCAM1: BioMAP Diversity Plus: CASM3C Assay for Vascular cell adhesion molecule 1 (VCAM1) Biomarker Activity (AID 2283055).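 Further: VCAM-1 protein level quantified by ELISA on the cells.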 The settings on record: primary human coronary artery smooth muscle cells; actives raise or lower the signal.

Read-out in assay [4]: Collagen III, COL3A1 (gene 1281)
Description: BSK_hDFCGF_CollagenIII: BioMAP Diversity Plus: hDFCGF Assay for Collagen III Biomarker Activity (AID 2283056). Particulars: primary human foreskin fibroblasts; actives raise or lower the signal. The method in brief: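 hDFCGF primary human dermal fibroblasts; 24 h chemical exposure; collagen III by ELISA; bidirectional curve fit vs DMSO baseline (gain or loss of signal).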

Read-out in assay [5]: Epidermal growth factor receptor (EGFR), EGFR (gene 1956)
Description: BSK_hDFCGF_EGFR: BioMAP Diversity Plus: hDFCGF Assay for Epidermal growth factor receptor (EGFR) Biomarker Activity (AID 2283057). The settings on record: primary human foreskin fibroblasts; actives raise or lower the signal. The method in brief: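 ELISA readout of EGFR on human dermal fibroblasts (primary foreskin cells), 24 h post-dosing; bidirectional curve fit vs DMSO baseline, gain or loss of signal scored.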

Read-out in assay [6]: Interleukin-8 (IL8), CXCL8 (gene 3576)
Description: BSK_hDFCGF_IL8: BioMAP Diversity Plus: hDFCGF Assay for Interleukin-8 (IL8) Biomarker Activity (AID 2283058). Particulars: primary human foreskin fibroblasts; actives raise or lower the signal. The essentials: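 ELISA read-out of IL-8 from primary human foreskin fibroblast cultures taken 24 h after dosing; values are bidirectional fits relative to DMSO vehicle.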

The nature of assay [7]: BSK_hDFCGF_Proliferation: Cell Proliferation Assessment in the BioMAP Diversity Plus: hDFCGF Assay (AID 2283059).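 Further: curves fitted for both rise and fall of signal versus DMSO baseline.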 The settings on record: primary human foreskin fibroblasts. The method in brief: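 This proliferation readout used SRB total-protein staining of human foreskin fibroblasts […], normalized to DMSO with bidirectional curve fitting.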
Read-out in assay [8]: Macrophage colony-stimulating factor (MCSF), CSF1 (gene 1435)
In words: BSK_hDFCGF_MCSF: BioMAP Diversity Plus: hDFCGF Assay for Macrophage colony-stimulating factor (MCSF) Biomarker Activity (AID 2283060). Particulars: primary human foreskin fibroblasts; actives raise or lower the signal. The essentials:
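ELISA read-out of M-CSF in human dermal foreskin fibroblast cultures, 24 h after chemical dosing; gain or loss of signal fitted bidirectionally relative to DMSO baseline.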

Assay [9] is described as follows: BSK_hDFCGF_SRB: Viability Assessment in the BioMAP Diversity Plus: hDFCGF Assay (AID 2283061).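 Further: cells exposed to compound for 24 h before the read.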 Particulars: primary human foreskin fibroblasts. The method in brief:
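Primary human foreskin fibroblasts; 24 h post-dose; fixed 10% TCA, stained 0.1% SRB, A560 read; total protein as overt cytotoxicity measure; curves fit bidirectionally vs DMSO control.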

Read-out in assay [10]: TIMP metallopeptidase inhibitor 1 (TIMP1), TIMP1 (gene 7076)
Description: BSK_hDFCGF_TIMP1: BioMAP Diversity Plus: hDFCGF Assay for TIMP metallopeptidase inhibitor 1 (TIMP1) Biomarker Activity (AID 2283062). The settings on record: primary human foreskin fibroblasts; actives raise or lower the signal. The essentials: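 ELISA readout of TIMP-1 from human dermal foreskin fibroblast cultures 24 h post-dosing. Curves were fitted in both directions against DMSO baseline, with SRB total-protein staining in parallel cultures as a cytotoxicity check.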

Where “and” joins values, the source holds several entries; their conditions need not be identical. Equal entries are not always repeated. A structure can be active in one record and inactive in another. Calls of active or inactive are those of the source. How the source made its calls: active means hit-call score of the fitted dose curve at least 0.9, where 1 is the maximum; inactive means score below 0.9.

`CCCCN(CCCC)C(=O)N(CCCC)CCCC`: the AC50 in assay [1] was 11.1 µM (active); in assay [2], 20 µM (active); in [3] it was 12.8 µM (active); in assay [4], 7.43 µM (active); in [7], 3.96 µM (active); in [8], 9.49 µM (active). For the same compound, the figures for the AC50 in [9] and in assay [10] were 10.3 µM (active) and 9.64 µM (active), respectively. Besides, the outcome in assay [5] and in assay [6] was inactive.

In the case of `C=C(C)[C@H]1CC=C(C)C(=O)C1`, the outcome in assay [1], in [2], in [3], in [4], in [5] and in assay [6] was inactive. Besides, the outcome in assay [7], in [8], in assay [9] and in assay [10] was inactive.

For the compound `CN(C)C(=O)Nc1ccc(Oc2ccc(Cl)cc2)cc1`, the outcome in [1], in assay [2], in assay [3], in [4], in assay [5] and in [6] was inactive. Besides, the outcome in assay [7], in assay [8], in assay [9] and in assay [10] was inactive.

On to `CCCCCC(C=O)=Cc1ccccc1`, for which the result in [1], in [5], in [6], in [8] and in [10] was inactive. For the same compound, the AC50 is 39.3 µM (active) in assay [2]; 31.2 µM (active) in [3]; 31 µM (active) in assay [4]; 31.4 µM (active) in assay [7]; 31.5 µM (active) in [9].

As for `CCN(CC)C(=O)N(CC)CC`, the outcome in assay [1], in assay [2], in assay [3], in assay [4], in assay [5] and in assay [6] was inactive. The result in assay [7], in assay [8], in assay [9] and in assay [10] was inactive.

On to `CC(C=O)Cc1ccc(C(C)(C)C)cc1` (stereo not drawn), for which the result in assay [1], in [4] and in assay [6] was inactive. Also, the AC50 in assay [2] was 33.7 µM (active); in assay [3], 27.3 µM (active); in assay [5], 32.1 µM (active); in assay [7] it was 29.1 µM (active); in [8], 29.5 µM (active); in assay [9], 35.5 µM (active). The AC50 in assay [10] is 31.9 µM (active).

`CCOC(=O)C(C#N)=C(c1ccccc1)c1ccccc1`: the outcome in [1], in assay [2], in [3], in assay [5], in [6] and in assay [7] was inactive. The result in assay [8], in [9] and in [10] was inactive. The AC50 in [4] is 29.7 µM (active) and 21.9 µM (active); in [7] it was 29.5 µM (active); in assay [8] it was 23.3 µM (active).

Regarding `CCC(C)c1cc([N+](=O)[O-])cc([N+](=O)[O-])c1OC(=O)OC(C)C` (stereo not drawn), the AC50 in assay [1] is 8.25 µM (active); in [2], 24.3 µM (active); in [3] it was 32.1 µM (active); in assay [4] it was 6.86 µM (active); in [6], 13.4 µM (active); in assay [7] it was 4.37 µM (active). Further, the results for the AC50 in [8], in [9] and in [10] were 6.2 µM (active), 9.55 µM (active) and 11.2 µM (active), respectively. Moreover, the result in assay [5] was inactive.

For the compound `CCCCCCC(CO)CCCC` (stereo not drawn), the AC50 in [1] is 30.6 µM (active) and 32.5 µM (active); in assay [3], 2.22 µM (active); in [4], 29.6 µM (active) and 31.9 µM (active); in assay [6], 37.9 µM (active) and 37.8 µM (active); in assay [7], 35.1 µM (active) and 31.4 µM (active); in assay [8], 33.8 µM (active) and 30.2 µM (active). Besides, the AC50 in assay [9] was 30.8 µM (active) and 31.4 µM (active); in [10] it was 30.9 µM (active) and 35.9 µM (active). The result in [2], in assay [3] and in [5] was inactive.

Take `C1=CC2C3C=CC(C3)C2C1` (stereo not drawn): the outcome in assay [1], in [2], in assay [3], in [4], in [5] and in assay [6] was inactive. The result in [7], in [8], in [9] and in [10] was inactive.

As to `CCCCOC(=O)CCCCCCCC(=O)OCCCC`, the result in assay [1], in assay [2], in assay [3], in [4], in assay [5] and in assay [6] was inactive. The outcome in [7], in assay [8], in [9] and in assay [10] was inactive.

Take `c1ccc(Oc2ccccc2)cc1`: the result in assay [1], in [2], in assay [3], in assay [4], in [5] and in assay [6] was inactive. In addition, the result in [7], in [8], in [9] and in assay [10] was inactive.

Take `CC(=O)C1(C)CC2=C(CCCC2(C)C)CC1C` (stereo not drawn): the AC50 is 13.8 µM (active) in [1]; 12.3 µM (active) in [2]; 11.4 µM (active) in [3]; 10.5 µM (active) in assay [4]; 6.8 µM (active) in assay [5]; 31.7 µM (active) in [6]. Moreover, the AC50 in assay [7] is 10.6 µM (active); in assay [8] it was 10.9 µM (active); in assay [9], 11.2 µM (active); in assay [10] it was 12 µM (active).

Regarding `CS(=O)(=O)c1ccc(C2=C(c3ccccc3)C(=O)OC2)cc1`, the result in assay [1], in assay [2], in assay [3], in assay [4], in [5] and in assay [6] was inactive. Further, the result in [7], in assay [8], in assay [9] and in [10] was inactive.

As for `CN(C)C(=S)SC(=S)N(C)C`, the AC50 was 35.1 µM (active) in assay [1]; 19.9 µM (active) in [3]; 15.2 µM (active) in assay [4]; 19.9 µM (active) in [5]; 39.1 µM (active) in assay [6]; 30.2 µM (active) in assay [7]. Further, the AC50 in [8] was 31.4 µM (active); in assay [10], 37.8 µM (active). Further, the result in [2] and in assay [9] was inactive.

Turning to `CC(CN=Cc1ccccc1O)N=Cc1ccccc1O` (stereo not drawn), the outcome in assay [1], in [2], in assay [3], in assay [4], in assay [5] and in [6] was inactive. Further, the result in assay [7], in assay [8], in [9] and in [10] was inactive.

For `c1ccc2cc(Nc3ccc(Nc4ccc5ccccc5c4)cc3)ccc2c1`, the outcome in assay [1], in assay [2], in [3], in assay [4], in [5] and in [6] was inactive. Also, the result in [7], in assay [8], in assay [9] and in [10] was inactive.

As for `CC=Cc1ccc(OCC)c(O)c1`, the outcome in assay [1], in assay [2], in [3], in assay [4], in [5] and in assay [6] was inactive. Also, the result in [7], in [8], in assay [9] and in assay [10] was inactive.

Take `O=C1OC2(c3ccccc31)c1ccc(O)c(Br)c1Oc1c2ccc(O)c1Br`: the half-maximal activity concentration (AC50) in [1], in [7] and in assay [8] was 20 µM (active) throughout. The outcome in assay [2], in [3], in [4], in assay [5], in [6] and in assay [9] was inactive. The outcome in [10] was inactive.

With `COc1ccc(OC)c(N=Nc2c(O)ccc3ccccc23)c1`, the concentration at half-maximal activity (AC50) in [1] was 3.71 µM (active); in assay [3], 20 µM (active); in assay [4] it was 1.92 µM (active); in assay [7] it was 10.2 µM (active); in [8], 5.74 µM (active); in assay [9], 8.26 µM (active). Moreover, the half-maximal activity concentration (AC50) in [10] was 4.02 µM (active). Besides, the outcome in assay [2], in assay [5] and in assay [6] was inactive.

On to `CC(C)(N=C=O)c1cccc(C(C)(C)N=C=O)c1`, for which the outcome in assay [1], in [2], in assay [3], in assay [4], in assay [5] and in assay [6] was inactive. Besides, the result in assay [8], in assay [9] and in [10] was inactive. For the same compound, the AC50 in assay [7] was 29.9 µM (active).

For the compound `CC1(C)C2=CCCC(C)(C)[C@]23CC[C@H]1C3`, the AC50 in assay [1] was 34.9 µM (active); in assay [2] it was 20 µM (active); in assay [3], 30.8 µM (active); in [4], 20 µM (active); in assay [7], 8.84 µM (active); in [8] it was 30.2 µM (active). The AC50 is 31.9 µM (active) in assay [9] and 31.2 µM (active) in assay [10]. Besides, the outcome in assay [5] and in assay [6] was inactive.

For the compound `Clc1cc(Cl)c(-c2c(Cl)c(Cl)cc(Cl)c2Cl)cc1Cl`, the AC50 in [1] was 16 µM (active); in [4], 4.19 µM (active); in assay [6], 15.8 µM (active); in assay [7], 3.7 µM (active); in assay [8], 8.48 µM (active); in assay [9] it was 14.7 µM (active). The AC50 in assay [10] is 10 µM (active). For the same compound, the result in assay [2], in assay [3] and in [5] was inactive.

As a reminder, the AC50 is the concentration giving half of the maximal activity seen.
